Measurements from PubChem BioAssay (Tox21).
Records with an inconclusive call do not appear. Active and inactive are the calls of the source. Unless noted, the call rests on the fitted dose curve.

Columns and labels:
[1] = target: Estrogen receptor beta (Homo sapiens) (UniProt Q92731); assay: qHTS assay to identify small molecule agonists of the estrogen receptor beta (ER-beta) signaling pathway (AID 1259377; active means well fitted activation curve with a large enough effect in the signal ratio in the repeat runs, not every such curve was filed as active; the % refers to the signal ratio)
Chain of Estrogen receptor beta (Homo sapiens) (Q92731 whole entry, looked up): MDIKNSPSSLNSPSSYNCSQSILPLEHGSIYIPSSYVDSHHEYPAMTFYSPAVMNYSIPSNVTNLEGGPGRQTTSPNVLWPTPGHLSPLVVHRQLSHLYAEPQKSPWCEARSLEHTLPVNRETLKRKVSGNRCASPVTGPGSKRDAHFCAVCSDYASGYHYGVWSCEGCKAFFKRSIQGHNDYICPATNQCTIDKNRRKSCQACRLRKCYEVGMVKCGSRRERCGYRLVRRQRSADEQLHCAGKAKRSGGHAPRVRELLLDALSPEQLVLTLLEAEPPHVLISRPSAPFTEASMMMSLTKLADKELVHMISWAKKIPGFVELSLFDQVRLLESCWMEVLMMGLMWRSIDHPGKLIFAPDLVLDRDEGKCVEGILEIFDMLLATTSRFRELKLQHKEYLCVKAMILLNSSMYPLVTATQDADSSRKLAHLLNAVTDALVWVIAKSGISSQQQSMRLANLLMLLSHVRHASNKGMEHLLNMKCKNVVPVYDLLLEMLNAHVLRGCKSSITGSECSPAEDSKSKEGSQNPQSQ
How it was run: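 ER-beta-UAS-bla HEK293T cells in medium with 2% charcoal-stripped FBS were exposed to compounds for 16 h at 37C. Beta-lactamase reporter activity was read as fluorescence after 2 h with LiveBLAzer B/G FRET substrate at room temperature.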

[2] = target: Estrogen receptor beta (Homo sapiens) (UniProt Q92731); assay: qHTS assay to identify small molecule antagonists of the estrogen receptor beta (ER-beta) signaling pathway (AID 1259378; active means well fitted inhibition curve with a large enough effect in the signal ratio in the repeat runs, not every such curve was filed as active; the % refers to the signal ratio)
How it was run: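 ER-beta-UAS-bla HEK293T cells in 2% charcoal-stripped FBS medium treated with compound plus 1nM final 17-beta-estradiol for 16 hr at 37C. Beta-lactamase reporter read by FRET substrate fluorescence after 2 hours at room temperature.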

[3] = qHTS assay to identify small molecule agonists of the androgen receptor (AR) signaling pathway in the presence of an antagonist - cell viability counter screen (AID 1259379; active means well fitted curve in the direction sought with a large enough effect in the repeat runs; an effect the other way counts as inactive or inconclusive;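 further: MDA-kb2 human breast cancer cells carrying an MMTV luciferase reporter; series mostly up to about 92 µM; nearly all actives have a fitted effect of over 25% in size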)
How it was run: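 Viability counter screen: CellTiter-Fluor fluorescence, measured in the same wells as the luciferase read-out. MDA-kb2 cells, 3,000/well, with nilutamide at 3.0uM final and compounds at 15 concentrations, 16 hr at 37C, 0% CO2.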

[4] = target: Estrogen receptor (Homo sapiens) (UniProt P03372); assay: qHTS assay to identify small molecule agonists of the estrogen receptor alpha (ER-alpha) signaling pathway in the presence of an antagonist (AID 1259383); further: top concentration of the series differs between compounds; nearly all actives have a fitted effect of over 15% in size
Chain of Estrogen receptor (Homo sapiens) (P03372 whole entry, looked up): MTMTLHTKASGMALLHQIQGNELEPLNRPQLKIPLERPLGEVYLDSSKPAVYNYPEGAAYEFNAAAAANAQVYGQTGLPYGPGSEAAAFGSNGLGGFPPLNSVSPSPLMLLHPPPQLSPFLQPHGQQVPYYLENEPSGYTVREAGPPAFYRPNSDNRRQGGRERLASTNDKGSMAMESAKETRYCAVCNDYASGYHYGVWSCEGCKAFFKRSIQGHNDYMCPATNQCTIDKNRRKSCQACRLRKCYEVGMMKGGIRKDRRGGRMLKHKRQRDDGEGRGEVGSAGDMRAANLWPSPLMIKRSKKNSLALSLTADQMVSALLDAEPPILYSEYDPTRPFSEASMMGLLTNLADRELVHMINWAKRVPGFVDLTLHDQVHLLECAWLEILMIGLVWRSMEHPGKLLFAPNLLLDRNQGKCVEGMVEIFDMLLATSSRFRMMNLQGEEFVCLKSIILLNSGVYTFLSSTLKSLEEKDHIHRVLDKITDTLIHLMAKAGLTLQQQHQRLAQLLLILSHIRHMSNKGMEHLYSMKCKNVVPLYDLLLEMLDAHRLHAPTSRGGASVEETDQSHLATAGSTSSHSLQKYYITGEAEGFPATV
How it was run: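 Luciferase luminescence (ONE-Glo, 30min at room temperature) measured in VM7Luc4E2 cells after 22hr compound exposure at 15 concentrations, with 10.0nM ICI-182,780 final present; cells express endogenous ER-alpha and carry four EREs upstream of luciferase.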

[5] = qHTS assay to identify small molecule agonists or antagonists of the thyroid stimulating hormone receptor (TSHR) signaling pathway - wild type cell line counter screen (AID 1259384)
How it was run: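 Wild-type Hek293 cells, 800/well, 18 h at 37C, then compound with Ro20-1724 for 30 min RT. cAMP by HTRF (cAMP-d2/anti-cAMP cryptate), 1 h RT, fluorescence read. 15 concentrations, triplicates.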

[6] = qHTS assay to identify small molecule agonists of the estrogen receptor beta (ER-beta) signaling pathway - cell viability counter screen (AID 1259380; active means well fitted curve in the direction sought with a large enough effect in the repeat runs; an effect the other way counts as inactive or inconclusive; further: nearly all actives have a fitted effect of over 30% in size)
How it was run: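 Luminescence read-out (CellTiter-Glo, 30 min, room temp) taken in the same wells as the beta-lactamase reporter assay; ER-beta-UAS-bla HEK293T cells exposed to DMSO-dissolved compounds for 16 hr at 37C in 2% charcoal-stripped FBS medium.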

[7] = target: Androgen receptor (Homo sapiens) (UniProt P10275); assay: qHTS assay to identify small molecule agonists of the androgen receptor (AR) signaling pathway in the presence of an antagonist (AID 1259381); further: nearly all actives have a fitted effect of over 15% in size
Chain of Androgen receptor (Homo sapiens) (P10275 whole entry, looked up): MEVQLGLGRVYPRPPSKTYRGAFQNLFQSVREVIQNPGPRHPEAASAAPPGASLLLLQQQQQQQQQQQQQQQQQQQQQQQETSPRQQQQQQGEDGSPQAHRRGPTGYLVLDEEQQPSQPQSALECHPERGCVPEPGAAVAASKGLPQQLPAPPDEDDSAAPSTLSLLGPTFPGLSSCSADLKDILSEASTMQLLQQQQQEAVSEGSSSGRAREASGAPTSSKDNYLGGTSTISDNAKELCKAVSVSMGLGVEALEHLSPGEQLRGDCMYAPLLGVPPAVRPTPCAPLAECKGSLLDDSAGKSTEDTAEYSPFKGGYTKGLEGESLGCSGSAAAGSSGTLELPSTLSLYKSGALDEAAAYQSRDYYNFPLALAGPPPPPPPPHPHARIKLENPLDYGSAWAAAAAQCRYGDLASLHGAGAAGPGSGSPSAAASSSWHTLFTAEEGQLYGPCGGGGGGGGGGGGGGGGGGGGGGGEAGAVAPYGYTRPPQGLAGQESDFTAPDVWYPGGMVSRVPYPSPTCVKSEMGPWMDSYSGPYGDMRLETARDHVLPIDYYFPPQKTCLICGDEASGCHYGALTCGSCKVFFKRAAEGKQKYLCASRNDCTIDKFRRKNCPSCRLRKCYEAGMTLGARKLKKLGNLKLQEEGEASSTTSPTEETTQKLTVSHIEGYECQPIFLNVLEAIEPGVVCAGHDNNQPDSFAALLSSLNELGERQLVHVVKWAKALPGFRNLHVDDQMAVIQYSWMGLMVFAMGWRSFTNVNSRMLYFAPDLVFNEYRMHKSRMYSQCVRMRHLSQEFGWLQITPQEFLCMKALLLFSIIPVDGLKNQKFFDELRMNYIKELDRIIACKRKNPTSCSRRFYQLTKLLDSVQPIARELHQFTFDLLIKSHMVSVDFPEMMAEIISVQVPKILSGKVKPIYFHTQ
How it was run: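 Luciferase read-out (ONE-Glo, 30min room temperature) in MDA-kb2 MMTV-reporter cells; agonist mode run in presence of AR antagonist nilutamide, 3.0uM final. Compounds tested as 15-point series, 16hr exposure at 37C, 0% CO2.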

[8] = qHTS assay to identify small molecule antagonists of the estrogen receptor beta (ER-beta) signaling pathway - cell viability counter screen (AID 1259382; active means well fitted curve in the direction sought with a large enough effect in the repeat runs; an effect the other way counts as inactive or inconclusive; further: series mostly up to about 92 µM; nearly all actives have a fitted effect of over 55% in size)
How it was run: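 Luminescent ATP read-out (CellTiter-Glo, 30 min, RT) taken in the same wells as the bla reporter assay. HEK293T ER-beta-UAS-bla cells in 2% charcoal-stripped FBS were exposed to compounds with 1nM E2 for 16 hr at 37C.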

[9] = target: Thyrotropin receptor (Homo sapiens) (UniProt P16473); assay: qHTS assay to identify small molecule antagonists of the thyroid stimulating hormone receptor (TSHR) signaling pathway (AID 1259385); further: nearly all actives have a fitted effect of over 20% in size
Chain of Thyrotropin receptor (Homo sapiens) (P16473 whole entry, looked up): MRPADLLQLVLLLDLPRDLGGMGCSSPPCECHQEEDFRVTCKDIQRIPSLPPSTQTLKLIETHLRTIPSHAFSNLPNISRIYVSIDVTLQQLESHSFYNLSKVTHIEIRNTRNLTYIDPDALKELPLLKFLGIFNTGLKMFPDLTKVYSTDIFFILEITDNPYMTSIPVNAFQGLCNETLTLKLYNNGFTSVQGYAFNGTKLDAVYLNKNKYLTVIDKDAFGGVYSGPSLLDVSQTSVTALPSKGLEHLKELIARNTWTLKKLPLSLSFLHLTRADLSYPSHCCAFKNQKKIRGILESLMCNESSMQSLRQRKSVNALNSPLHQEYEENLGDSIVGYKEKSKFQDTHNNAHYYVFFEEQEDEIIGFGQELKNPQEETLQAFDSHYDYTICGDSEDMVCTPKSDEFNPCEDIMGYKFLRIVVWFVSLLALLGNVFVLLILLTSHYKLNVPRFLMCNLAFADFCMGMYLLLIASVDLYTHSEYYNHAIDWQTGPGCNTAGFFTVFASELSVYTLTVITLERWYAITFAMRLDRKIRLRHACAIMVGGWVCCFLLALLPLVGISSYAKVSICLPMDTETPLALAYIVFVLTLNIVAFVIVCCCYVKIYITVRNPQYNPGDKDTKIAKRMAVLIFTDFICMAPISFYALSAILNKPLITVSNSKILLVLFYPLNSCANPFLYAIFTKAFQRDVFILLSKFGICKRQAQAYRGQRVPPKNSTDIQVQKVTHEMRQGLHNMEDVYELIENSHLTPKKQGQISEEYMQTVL
How it was run: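 TSHR-HEK293 cells (800/well) plated 18 h, then compounds with Ro20-1724 and TSH at 1.5 ng/mL final, 30 min at room temperature. cAMP quantified by HTRF (cAMP-d2/anti-cAMP-cryptate, 1 h); 15 concentrations in triplicate.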

Measured: Potency

COc1cc(N)c(Cl)cc1C(=O)NC1CCN(Cc2ccccc2)CC1
inactive: [1] | [2] | [3] | [4] | [5]

CCOC(=O)c1cc(=O)c2c(OCC(COc3cccc4oc(C(=O)OCC)cc(=O)c34)OC(=O)[C@@H](N)CCCCN)cccc2o1
inactive: all assays above

CCCCNc1ccc(C(=O)OCCN(CC)CC)cc1
not listed: [6] | [7] | [9]
inactive: all other assays above

CCOC(=O)c1ccccc1O
not listed: [4] | [7] | [8]
inactive: all other assays above

COC(=O)N[C@H](C(=O)N[C@@H](Cc1ccccc1)[C@@H](O)CN(Cc1ccc(-c2ccccn2)cc1)NC(=O)[C@@H](NC(=O)OC)C(C)(C)C)C(C)(C)C
not listed: [7] | [8]
inactive: all other assays above

CCCC(CCC)(C(=O)OCC)C(=O)OCC
inactive: all assays above

N#CSCC(=O)O
inactive: all assays above

CC1=C(O)C(=O)OC1C (stereo not drawn)
not listed: [4] | [7]
inactive: all other assays above
